Source: PubChem BioAssay AID1347426 (Functional Genomics Laboratory (NCATS/FGL), 2020)
The whole screen tested about 31,000 sequences, of which about 1,400 (4.5%) were called active. The full list was thinned out, with actives kept by preference. A number with no mark means an inactive call.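 Rule for the calls: active = median seed-adjusted z-score above 1 or below -1; inactive = the rest.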

Assay: Novel Modifiers of Survival Motor Neuron (SMN) Protein: Gene Identification via Genome-wide siRNA Screen;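 note: luminescence tracks full-length SMN protein made from the SMN2 reporter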
Conditions: HEK293T SMN2-luciferase reporter, siRNA knockdown, 72 h; actives lie on both sides
Procedure, shortened: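 Luciferase signal, proportional to full-length SMN made from an SMN2 cDNA reporter in stable HEK293T cells, was read 72 h after siRNA reverse transfection. Values were expressed as MAD scores after non-targeting-control normalization and log10 conversion; seed analysis flagged off-targets.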

Point of comparison: GAUGCAUUCGAUGACCUGATT against PTGES2, median seed-adjusted z-score -0.02. Against it:
- GGAUAUUGCGUUUGGAACATT against TDP1 — lower, -0.352
- GGAUACUCUUCCUAUUCAATT against OMA1 — higher, 0
- CGGCUUUUAUGGACGAGUUTT against STX3 — higher, 0.686
- GAAACAAAGUCUUAAUAUUTT against ATP1A4 — higher, 0.116
- GGAAAAGUUCUGAAGACUATT against CPOX — lower, -0.135
- GCACCUCACCCAUCAAUGATT against RERE — higher, 0.129
- GGUUCGGCAUGAGUGUGAATT against ZNF187 — higher, 0.419
- GCAGGAGACUCAAAGAUUUTT against DDO — lower, -0.202
- GUCUAUCUCUUGUCUAAAATT against HYAL4 — lower, -0.236
- CGCUCAUGGACUUCGCCUATT against ZBTB7A — lower, -0.344
- CCAUAACGGUGGAUGAGUATT against MPPED2 — higher, 0.418
- GAAGUUUGACCAUGACUUUTT against ACCN5 — higher, 0.227
- CACUGAUUCUGAAGGCGAATT against RPS6KA1 — higher, 0.194
- CGUCUGACUUCGCUAGCAATT against HOXD11 — lower, -0.185
- ACAAAAAGGGCAUACAUUATT against S100A7A — higher, 0.212
- GCAGCUGUUUGGAACCAAATT against TRIM47 — higher, 0.707
- GCAUCUCUUCUAUGCCGAATT against MATN2 — higher, 0.275
- ACUUAAUGCCUGCCUAUUATT against CYP21A2 — lower, -0.26
- UGACGUAGGCAUAAACGGATT against PCDH11Y — higher, 0.186
- GCUCUAAACCAGAACGGGATT against ARAP3 — higher, -0.00876
- GCAUUGUCCGUCUUCAUCATT against GLP1R — higher, 0
- GCACGUCACUGUGGUUGUATT against THNSL2 — higher, 0
- GGAUGUAGCUGUCAACUGUTT against HSD17B10 — lower, -0.355
- GACCUUACGAGGUUUCUAATT against TSNAX — higher, 0.514
- CGUUCCUAAGCUACAAGAATT against TMPRSS9 — higher, 0.106
- GAAUUCAGAUGCGAGUAAATT against RFX6 — higher, 0.119
- CUGUUUACAUGACCUAUUUTT against MAFG — higher, 0
- GGUUCCUUAUUAUAGUCCATT against GPR63 — higher, -0.0154
- CGGUGCUCCCUGUCAUAAATT against CCR2 — higher, -0.00107
- GGCAUGAAUUUGAACUGUATT against CA8 — higher, 0.172
- GGACGGCUUUCUGCAAAGATT against GLRA2 — lower, -0.927
- GCACCAUAGUGACACUGAATT against IFNAR2 — lower, -0.219
- CAUUCAUCUCAAUAAUUGATT against IL5RA — lower, -0.357
- CAUGGACGAGAUCAAGGAATT against AGXT — higher, 0.017
- GCACUACUCCGAGAAGUUATT against NEK6 — lower, -0.674
- AGACCGACGUGAAAGAGGATT against HAND2 — higher, 0.0864
- CAGUUGCCUAUAUCCUAUATT against TDRKH — lower, -0.434
- CCCUUGUAGUGAAACGGAATT against CYP4F8 — higher, 0.756
- ACUACUUCCUGAACCGGGATT against CD2BP2 — lower, -0.455
- CCAGCCCACUCAUCUCAUUTT against SNX30 — lower, -0.157
- GCCGAGGAACAAUCUCUCATT against RASGRP4 — higher, 0.162
- GGACCGGAGCAGUAUAGAATT against TRIM37 — lower, -0.108
- CGGUUACGAUAAUGCGUUATT against ENPP5 — lower, -0.0499
- GCACAAGUGCUGAGCCAGATT against LENG9 — higher, 0.607
- GUAUUAUUUUCGUACACGATT against RABL3 — higher, 0.843
- CCGGCUACCUGAUCGUGUATT against PITPNM1 — lower, -0.203
- GAAAUGACAUUAGCUGAUUTT against CLIC4 — lower, -0.498
- CCUGGAGAGUUACUUUGAATT against CCL23 — lower, -0.285
- CCUCGUCGAUCGUGCAUCUTT against ADRA2C — higher, 0
- CGAAAGGAAACCUAACGAATT against HIVEP2 — higher, 0.294
- GCACAGGCAUCAUCGGGAATT against SGSH — higher, 0.383
- GCCUCAAGGUUCACCUGAATT against PRDM1 — lower, -0.16
- GGGCUGAUGUUAUCAACUUTT against CNTNAP2 — lower, -0.196
- CGACACUGCCGAAUGGAAATT against SRCRB4D — lower, -0.0568
- UGCCCGUCAUUGUCUCCAATT against KCNA7 — higher, 0.394
- AGAUCAUUGCUUUCAGUGATT against PRDX1 — higher, 0.288
- CCUACAAUGUGGUGCAUAUTT against DYRK4 — lower, -0.824
- CAAGAAUUCCGAUUUCCAATT against GNGT2 — lower, -0.289
- GCAAUGAACUCAACAGCUATT against ANGPTL7 — higher, 0
- GGUUAUCGACGACAGCAGATT against AGAP3 — higher, 0.554
- GCAUCCCACUACUACAAAUTT against KSR2 — lower, -0.371
- UACCUGUGGUCAUUCCUUATT against HHATL — higher, 0.497
- ACACCUCACUCAUCCUCUUTT against GNAZ — lower, -0.604
- GGGCAAUGAUAGAAAGAAUTT against STK35 — higher, 0.519
- GGAGGGAUGGUUACUGUUATT against TOX4 — higher, 0
- CAGUGAAAAGUGACGCGGATT against DZIP1 — lower, -0.138
- CGAAAGUCCUCACCAACAATT against TSHZ1 — higher, 0.526
- GCCUUUCAUCAGAUCUUCUTT against DBX1 — higher, 0.0137
- CCAUAGAAUUCAAAAUCCUTT against BCL2L14 — lower, -0.859
- GGAGUCUACUUUACCGGUATT against BPIL2 — lower, -0.63
- GCAGAGAAAAUAUAACUGATT against NPHP1 — lower, -0.0667
- AGAUGGUCCAAGAUCCAGATT against CHRM4 — lower, -0.856
- GGAGUUUCCCAUCAAACGATT against PADI4 — higher, 0.417
- CUUCCUAGGUUACAAGUAATT against FAM84B — lower, -0.431
- GGGACAAGCUUGACAAGGUTT against TRIM62 — higher, -0.000231
- GGGUGUCUAAAGGUACAUATT against FSD2 — higher, 0.359
- GUACGUUGUAUGUUAAACATT against SLC12A2 — lower, -0.4
- GGAGUUCGCAAAAUCGUCATT against NRK — higher, 0.0687
- CCUCCAUGUCCAACCCAUATT against FOSL2 — lower, -0.372
- AGUAGAACGUGUACGCAGATT against MGST1 — higher, -0.0144
- GAAUAUCGGCAGAGAGAUATT against RNF12 — higher, 0.29
- CGGAGAAGAUGUUCGCCGATT against SIL1 — higher, 0.0292
- GGAUGUGCACUCUCAUUGATT against COPA — lower, -0.807
- GGAGAUUCAGAUCCUCAAATT against JAK3 — lower, -0.0926
- GAAGCUCUACUCACAGUUUTT against GSTM2 — lower, -0.464
- CUUAACCUGUGGAAUCGAATT against NIPA2 — lower, -0.103

For GGUUGUCAUUAACAACAGUTT against DLST, the median seed-adjusted z-score was 1.16 (active).
For GCUCAUUGGUACAAUGUCATT against POLE, the median seed-adjusted z-score was -1.55 (active).
For GGAUGUUGUUUAUCGAGGATT against MED21, the median seed-adjusted z-score was -1.3 (active).
In the case of ACAAGCACCUAGACCAUGATT against ANGPTL4, the median seed-adjusted z-score was 1.37 (active).
With AGACCAACCCUGGUACUUUTT against SRMS the median seed-adjusted z-score was -1.58 (active).
With GCUUAUACAUUCCGAUGAATT against PTPRZ1 the median seed-adjusted z-score was 1.73 (active).
In the case of CGGCACAUCCUGCUUUGUUTT against ZNF213, the median seed-adjusted z-score was 1.37 (active).
With CCGUCAAGGUCGUCAUACATT against NTSR1 the median seed-adjusted z-score was -1.1 (active).
For AGUGUCUACUGUGAGAAUATT against TRAF4, the median seed-adjusted z-score was -1.16 (active).
With CAGUGGACUUCCAACCCAATT against SF3A1 the median seed-adjusted z-score was -1.09 (active).
In the case of CAAUAGUAAAGGGAUAUAATT against MED27, the median seed-adjusted z-score was -1.62 (active).
For GCAGAGUUUCGUACAAGGATT against KPNA6, the median seed-adjusted z-score was -1.54 (active).
In the case of CCACUACCCUGAGAACUUUTT against TOP3B, the median seed-adjusted z-score was -1.11 (active).
For CUACAUUGCUGGGACUAAUTT against RRM1, the median seed-adjusted z-score was -5.51 (active).
With GUAUCUCAACAUCAAACUATT against LSM2 the median seed-adjusted z-score was -1.48 (active).
In the case of GCUAGACCGACCCACCAUATT against FKBP6, the median seed-adjusted z-score was -1.12 (active).
For UCAUCUUCAUCGACCGGAATT against AGPAT1, the median seed-adjusted z-score was -1.38 (active).
With GCCUAUUCCUUCAAGUAUUTT against SUPT6H the median seed-adjusted z-score was -2.54 (active).
For GAAUCUGUCUUAGAUCUCATT against PRDM2, the median seed-adjusted z-score was 1.12 (active).
With CGAUUCCAGCAGUAGCUCATT against AP3B2 the median seed-adjusted z-score was -2.45 (active).
In the case of GCAACACCCAGGUAGUUUUTT against EIF4A1, the median seed-adjusted z-score was -1.05 (active).
